ELG1 genotox: qHTS screen for small molecules that induce genotoxicity in human embryonic kidney (HEK293T) cells expressing luciferase-tagged ELG1 | AID 504466, 2011 | 330,000 tested, 1.3% active | Potency, µM (top dose mostly 46 µM), for the others: top-dose activity change, positive = activation, actives largely listed as activators | HEK293T ELG1-luciferase reporter, luminescence, 16 h; also: % of control where 0% means no effect; nearly all actives have a fitted effect of over 60% in size
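After overnight (16 hr) compound treatment at 37 °C, ELG1-luciferase HEK293T cells were lysed with ONE-Glo; luminescence quantified 30 min later at room temperature.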
Rab9 prom act: qHTS Assay for Rab9 Promoter Activators; Huh7 Rab9 promoter-luciferase reporter, luminescence, 24 h; Potency, µM (doses to about 9.22 µM), for the others: top-dose activation, negative = inhibition, actives largely listed as activators; 320,000 tested, 2.8% active; also: % of control where 0% means no effect; nearly all actives have a fitted effect of over 60% in size
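Rab9 promoter-driven luciferase in stably transfected Huh7 cells; 1500 cells/well rested 2 h, exposed to compound in DMSO for 24 h at 37 °C, 5% CO2. Luminescence read 10 min after adding luciferase reagent at ambient temperature.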
NPC1 prom act: qHTS Assay for NPC1 Promoter Activators; AID 485313, 2010; Potency, µM (top dose mostly 9.22 µM), inactives show at the top dose activation, usual class: activators; Huh7 NPC1 promoter luciferase reporter, 24 h; 320,000 tested, 2.4% active; also: % of control where 0% means no effect; nearly all actives have a fitted effect of over 60% in size
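Stably transfected Huh7 (NPC1 promoter→luciferase), 1500 cells/well in Opti-MEM + 10% FBS, 2 h settle, then compound 24 h at 37 °C. Luminescence after 10 min with Amplite reagent.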
SMN2 splice up: qHTS Assay for Enhancers of SMN2 Splice Variant Expression; AID 1458, 2008; HEK293 SMN2-luciferase splicing reporter, luminescence, 30-36 h; 210,000 tested, 2.8% active; Potency, µM (titrated, usually from 46.1 µM), without a hit: top-dose activity change, positive = activation, hits mostly activators; also: % of control where 0% means no effect; nearly all actives have a fitted effect of over 55% in size
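HEK293 cells carry an SMN2 […]–luciferase reporter in which exon 7 inclusion puts luciferase in frame. Cells were plated 10-12 h before compound addition, then incubated 30-36 h at 37C. ONE-Glo luminescence was read; sodium butyrate at 4.5 mM final served as control.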
FLuc counter: qHTS profiling assay for firefly luciferase inhibitor/activator using purifed enzyme and Km concentrations of substrates (counterscreen for miR-21 project); Luciferin 4-monooxygenase (Photinus pyralis), P08659; Potency, µM (doses to about 57.5 µM), for the others: at the top dose activity change, negative = inhibition, hits mostly inhibitors; 360,000 tested, 6.9% active; purified FLuc, Km substrates, luminescence inhibition;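 also: plate controls were vehicle for no effect and reference inhibitor for full effect; nearly all actives have a fitted effect of over 55% in size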
Target sequence (P08659 whole entry, looked up): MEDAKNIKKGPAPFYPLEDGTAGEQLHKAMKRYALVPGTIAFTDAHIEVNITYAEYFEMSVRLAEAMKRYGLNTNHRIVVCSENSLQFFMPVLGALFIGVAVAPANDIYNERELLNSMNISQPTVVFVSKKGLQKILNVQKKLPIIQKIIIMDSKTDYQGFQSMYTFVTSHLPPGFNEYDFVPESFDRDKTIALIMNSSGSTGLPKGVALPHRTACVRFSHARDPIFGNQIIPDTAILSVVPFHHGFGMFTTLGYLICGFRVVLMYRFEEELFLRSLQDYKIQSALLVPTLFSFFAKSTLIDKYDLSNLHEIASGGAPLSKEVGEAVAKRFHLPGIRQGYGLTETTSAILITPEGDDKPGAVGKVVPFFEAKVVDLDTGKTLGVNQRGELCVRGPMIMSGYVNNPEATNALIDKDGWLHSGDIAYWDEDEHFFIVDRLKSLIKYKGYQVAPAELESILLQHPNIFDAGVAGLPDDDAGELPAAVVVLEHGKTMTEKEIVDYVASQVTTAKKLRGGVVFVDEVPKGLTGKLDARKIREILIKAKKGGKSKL
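Purified P. pyralis luciferase (10nM final) with 10uM D-luciferin and 10uM ATP (Km levels) in 50mM Tris acetate pH 7.5, 10mM Mg acetate, 0.01% Tween-20, 0.05% BSA; qHTS 6-point titration, ~60 µM downward; luminescence read.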
ELG1 DNA repair: qHTS screen for small molecules that inhibit ELG1-dependent DNA repair in human embryonic kidney (HEK293T) cells expressing luciferase-tagged ELG1. 330,000 tested, 2.3% active. HEK293T ELG1-luciferase reporter, luminescence, 16 h; DNA damage induced by 5-fluorouridine. Potency, µM (doses to about 46.1 µM), inactives show at the highest dose activity change, negative = inhibition, most hits filed as inhibitors; also: % is scaled to controls: 0 for no effect and ±100 for the full control effect; nearly all actives have a fitted effect of over 55% in size
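Quantitative HTS, concentration-response format. 2,000 cells/well co-treated with 5-fluorouridine and compound, 16 hr in 5% CO2 at 37 °C; ONE-Glo luminescence read after 30 min.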
The depositor's hits bear a star; ? = inconclusive; . = no result given; [ ] = remark or other dose. Hits are enriched below; roughly 9.2% of the tested compounds scored in any of these assays. Calls follow the shape of the dose curve; as a rule, active = well fitted curve in the direction sought with a large enough effect; inconclusive = small, poorly fitted or top-dose-only effect, or another doubt; inactive = no such curve, though single readings can be large; an effect the other way counts as inactive or inconclusive. Potency is read from the fitted curve at half-maximal effect.

SMILES | ELG1 genotox | Rab9 prom act | NPC1 prom act | SMN2 splice up | FLuc counter | ELG1 DNA repair
Cc1noc(C)c1COC(=O)CCCc1nc2ccccc2s1 | 3% | 7% | 1% | 16% | -6% | 6%
O=C(Nc1nccs1)c1cc(-c2ccncc2)nc2ccccc12 | -11% | 1% | -5% | -3% | 0% | -17%
Cc1ccc(F)cc1CNC(=O)C1CCC(=O)N(C2CC2)C1 (stereo not given) | 2% | -1% | 2% | . | -5% | ?
O=C(Cn1cnc2ccccc2c1=O)Nc1ccc2c(c1)OCO2 | ? | ? | 24% | ? | 19µM* | ?
Cc1ccc(-c2cc(C(=O)N3CCN(c4ccccc4O)CC3)c3ccccc3n2)cc1 | -1% | ? | ? | . | 2.4µM* | ?
CCOC(=O)Cc1csc(NC(=O)Nc2ccc(Cl)cc2)n1 | -6% | -7% | -6% | . | 6µM* | 18µM*
COc1ccc(Nc2nc(N)nc(CSC(=S)N3CCN(c4ccccc4)CC3)n2)cc1 | -7% | 0% | -1% | -33% | -8% | 12µM*
COc1ccc(Cl)cc1NC(=O)c1ccco1 | -1% | 9% | 16% | 21% | 3% | 5%
CCOC(=O)C1=C(O)c2ccccc2C(=O)/C1=C\c1ccc(CC)cc1 | -6% | 2% | 2% | ? | 3.4µM* | 20%
CCc1cc(CNC(=O)c2ccc3nc(Cc4ccc(OC)c(OC)c4)oc3c2)on1 | 9% | -10% | 0% | . | -12% | ?
CC(=O)c1c(C)[nH]c(C(=O)Nc2cccc(S(=O)(=O)N3CCOCC3)c2)c1C | ? | 1% | -2% | 8.9µM* | -3% | ?
COc1ccc(C(=O)Nc2cccc(-c3cn4ccsc4n3)c2)c(OC)c1 | . | . | . | . | 2.7µM* | .
O=C(CSc1nnc(CCCOc2ccc(Cl)cc2Cl)o1)Nc1ccc(C(=O)O)cc1 | 4% | -6% | 1% | 9% | 5.4µM* | 14%
COc1ccccc1C(=O)CC(=O)C(=O)Nc1cccc([N+](=O)[O-])c1C | -7% | -8% | -2% | . | -3% | 18µM*
CN(C)c1ccc(NC(=O)Nc2ccc3snnc3c2)cc1 | 12% | ? | ? | -1% | 7.6µM* | ?
N#CC(=C1CCCC1)c1nc(-c2cc3ccccc3oc2=O)cs1 | ? | 3.2µM* | ? | ? | 2.1µM* | ?
O=C(CNC(=O)c1ccc(Cl)cc1Cl)OC1CCCCC1=O (stereo not given) | 3% | . | . | . | . | 0%
O=C(COc1cccc2c1CCN(Cc1ccc(Br)cc1)C2=O)NCc1ccco1 | -11% | 1% | -2% | -26% | -2% | 18µM*
COC(=O)c1sc(NC(=O)CSc2nnnn2C)nc1C | 15µM* | 2µM* | 2.2µM* | . | 17µM* | ?
COc1ccccc1N(C)S(=O)(=O)c1ccc(C(=O)Nc2nccs2)cc1 | -9% | -2% | -1% | . | -10% | ?
COc1ccc(OC)c(S(=O)(=O)NCCc2csc3nc(-c4ccccc4)nn23)c1 | . | . | . | . | 1% | .
COc1ccc(-c2cc(C(=O)NC3CCCCC3)no2)cc1OC | 3% | 6% | 0% | . | 1% | -18%
CCOC(=O)c1ccc(N2Cc3ccccc3C2=NC(=O)c2cccs2)cc1 | ? | 5% | 8% | 14% | ? | ?
Cc1ccccc1-c1nnc(-c2ccccc2)o1 | 9.2µM* | 3.2µM* | ? | 13µM* | 6.7µM* | ?
CS(=O)(=O)N1CCN(C(=O)c2cc(-c3cccs3)nc3ccccc23)CC1 | -1% | 6% | 3% | 1% | ? | 16µM*
SMILES | ELG1 genotox | Rab9 prom act | NPC1 prom act | SMN2 splice up | FLuc counter | ELG1 DNA repair
COc1ccc(C2=NCCn3nc4cc([N+](=O)[O-])ccc4c32)cc1 | 6% | 0% | 8% | . | 3% | 10%
Cc1ccc(CN(Cc2cc3cc4c(cc3[nH]c2=O)OCCO4)Cc2nnnn2Cc2ccco2)cc1 | -10% | -1% | -3% | -38% | -4% | 23µM*
CN=C1S/C(=C\c2ccc(SC)cc2)C(=O)N1C | 10µM* | 17% | ? | . | 12µM* | ?
O=C1CCN(Cc2cccnc2)CCN1[C@H](CO)Cc1ccccc1 | 4% | -2% | 1% | . | 0% | 19%
CCCOc1ccc(C(=O)N2CC3(CC(c4cccc(NC(=O)[C@@H]5CCC(=O)N5)c4)=NO3)C[C@H]2C(=O)NC2(C(N)=O)CC2)cc1 (stereo not given in full) | -1% | -5% | 1% | -4% | 5% | 8%
CCN(CC)S(=O)(=O)c1cccc(NC(=O)CNc2cccc(S(=O)(=O)N3CCCC3)c2)c1 | -14% | -36% | -36% | . | 0% | 0.33µM*
O=C(NCc1cccs1)c1cc(-c2ccc(O)cc2)on1 | ? | 3.5µM* | ? | . | ? | ?
CC(NCc1ccc(S(N)(=O)=O)cc1)C(=O)Nc1ccc([N+](=O)[O-])cc1Cl (stereo not given) | -2% | 0% | -1% | -5% | -3% | 23µM*
Clc1cccc(CNCCCSc2nnnn2-c2ccccc2)c1 | . | . | . | . | -2% | .
O=c1oc(CCCO)cc2ccc(Br)cc12 | 1% | . | . | . | . | 24%
Nc1ccccc1NC(=O)c1ccccc1N | 1% | 17% | 11% | -3% | -23% | 26%
C=CCc1ccc(OCc2ccc(C(=O)OC)o2)c(OC)c1 | 10µM* | 0.5µM* | ? | ? | 7.6µM* | ?
CN1CCN(CCCCOc2ccc(Br)cc2)CC1 | -4% | 13% | 2% | . | -1% | 13%
COc1ccc(CCn2c(C3CCCCC3)nc3c(c(=O)c4ccccc4n3C)c2=O)cc1 | -8% | 0% | 1% | . | -1% | 16µM*
CC(=O)Nc1ccc2nc(NC(=O)c3ccc([N+](=O)[O-])s3)sc2c1 | 3% | ? | 22% | . | 5.4µM* | -8%
CCCCc1ncc(CN2CCC(n3nccc3NC(=O)c3ccccc3Cl)CC2)[nH]1 | -7% | 0% | 0% | . | 1% | 10µM*
Cc1ccc(C)c(NC(=O)CSc2nncn3c2cc2sccc23)c1 | . | . | . | . | 4% | .
O=C1NC2=C(C(=O)CCC2)C(c2ccc(OC(F)F)cc2)N1 (stereo not given) | 1% | 0% | -6% | . | 0% | 2%
